We go through 18 compounds from PubChem BioAssay AID1053117 (Broad Institute, 2014).

Entries with a potency or affinity are not part of this list. Active and inactive are the calls of the source.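 How the source made its calls: active means compounds lowering cell ATP signal with a fitted half-effect dose at most twice the top valid dose; inconclusive means flat curve with 30 to 70% signal loss, or bad fit; inactive means wrong direction, flat within 30%, or weaker than limit.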

A short description of this experiment: viability loss in HEK293 kidney cells – cell-based, cherry-picks, set 5, cytotoxicity control, dose response (AID 1053117).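 Further: more negative means greater loss of ATP signal and more cytotoxicity.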 Particulars: HEK293T viability, CellTiter-Glo ATP luminescence, 72 h; series mostly up to 26 µM.
Take `C[C@@H]1CN([C@H](C)CO)C(=O)c2cc(-c3ccccc3)cnc2O[C@H]1CN(C)C(=O)c1cccc(F)c1`: the compound was classed as inactive. As for `COc1ccc(CCNC(=O)C2CCN(Cc3nc(-c4ccccc4F)oc3C)CC2)cc1OC`, the outcome was inactive.

Take `Cc1ccn2cc(-c3ccc(NC(=O)c4ccco4)cc3)nc2c1`: the compound was classed as inactive. Regarding `CSc1ccccc1C(=O)C1CCCN(C(=O)CCc2cccnc2)C1` (stereo not drawn), the call was inactive. Regarding `Cc1ccc(O)c(-c2cc(-c3cccc(Br)c3)n[nH]2)c1`, the result was inactive. On to `C[C@@H]1CN([C@H](C)CO)C(=O)c2cc(NC(=O)C3CCCCC3)ccc2O[C@@H]1CN(C)Cc1ccc(-c2ccccc2)cc1`, for which the compound was classed as inactive. Regarding `COc1cccc(S(=O)(=O)N2CC[C@@H]3[C@H]2c2cc(-c4ccc(C#N)cc4)ccc2N[C@@H]3CO)c1`, the result was inactive. As for `COC(=O)C[C@@H]1CC[C@@H]2[C@H](COc3ccc(NC(=O)Cc4cccs4)cc3C(=O)N2C)O1`, the result was inactive.

`O=C(Nc1nc(-c2ccncc2)cs1)C1COc2ccccc2O1` (stereo not drawn): the compound was called inactive. For the compound `O=C(c1cccnc1)N1C[C@H]2[C@@H](c3ccccc31)[C@@H](CO)N2CC1CCCC1`, the call was inactive. In the case of `C[C@H](O)C#Cc1ccc2c(c1)O[C@@H](CN(C)C)[C@H](C)CN([C@H](C)CO)S2(=O)=O`, the call was inactive. `OC(CNC1CCCc2ccccc21)COc1c(Cl)cccc1Cl` (stereo not drawn): the compound was classed as inactive.

As to `COC(=O)C[C@@H]1CC[C@@H]2[C@@H](COc3ccc(NC(=O)Cc4cccs4)cc3C(=O)N2C)O1`, the call was inactive. Regarding `COCC(=O)Nc1ccc2c(c1)C(=O)N(C)[C@@H]1CC[C@H](CC(=O)NCc3ccccc3Cl)O[C@@H]1CO2`, the call was inactive.

Turning to `CCc1nc2c(OCCc3cccc(OC)c3)cccn2c1N(C)C(=O)c1ccc(C)cc1`, the result was inactive. With `N#C[C@@H]1[C@@H](c2ccccc2C2=CCCCC2)[C@H](CO)N1S(=O)(=O)c1ccccc1`, the compound was called inactive.

On to `CCc1ccc(NC(=O)CSc2nnc(-c3ccco3)o2)cc1`, for which the compound was classed as inactive. For the compound `COc1cccc(CNC(=O)CCc2nnc3ccc(NCCCN4CCCC4=O)nn23)c1`, the outcome was inactive.
